High-throughput results: PubChem BioAssay, National Center for Advancing Translational Sciences (NCATS)
The list is not random: actives were taken first. Their share in the collection is about 1.7%.
GLP1R inv ag: inverse agonists of human GLP-1 receptor; P43220; AID 624417; HEK293 GLP-1R CRE-luciferase, luminescence, 24 h; GLP-1R form is constitutively active; Potency, µM (doses to about 38.3 µM), without a hit: at the highest dose activity change, negative = inhibition, most hits filed as inhibitors; 410,000 compounds, 1.6% hits; further: potency means the concentration at half of the fitted maximal effect; on the % scale 0 is the no-effect control and ±100 the full control effect; nearly all actives have a fitted effect of over 55% in size
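Cells are plated, allowed 12 hours at 37 deg C, then treated with compounds for 24 hr before luciferase detection reagent is added and luminescence is read after 12 min at room temperature. The HEK293 line carries constitutively active GLP-1R with a cAMP-responsive reporter.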
PTHR1 agonist: activates the human parathyroid hormone receptor PTHR1. HEK293 GP2 PTHR1 cells, GloSensor cAMP luminescence, 1 h. 410,000 compounds, 0.075% hits. Q03431. Potency, µM (doses to about 115 µM), for the others: top-dose activation, hits mostly activators; further: potency means the concentration at half of the fitted maximal effect; nearly all actives have a fitted effect of over 55% in size
Target sequence (Q03431 whole entry, looked up): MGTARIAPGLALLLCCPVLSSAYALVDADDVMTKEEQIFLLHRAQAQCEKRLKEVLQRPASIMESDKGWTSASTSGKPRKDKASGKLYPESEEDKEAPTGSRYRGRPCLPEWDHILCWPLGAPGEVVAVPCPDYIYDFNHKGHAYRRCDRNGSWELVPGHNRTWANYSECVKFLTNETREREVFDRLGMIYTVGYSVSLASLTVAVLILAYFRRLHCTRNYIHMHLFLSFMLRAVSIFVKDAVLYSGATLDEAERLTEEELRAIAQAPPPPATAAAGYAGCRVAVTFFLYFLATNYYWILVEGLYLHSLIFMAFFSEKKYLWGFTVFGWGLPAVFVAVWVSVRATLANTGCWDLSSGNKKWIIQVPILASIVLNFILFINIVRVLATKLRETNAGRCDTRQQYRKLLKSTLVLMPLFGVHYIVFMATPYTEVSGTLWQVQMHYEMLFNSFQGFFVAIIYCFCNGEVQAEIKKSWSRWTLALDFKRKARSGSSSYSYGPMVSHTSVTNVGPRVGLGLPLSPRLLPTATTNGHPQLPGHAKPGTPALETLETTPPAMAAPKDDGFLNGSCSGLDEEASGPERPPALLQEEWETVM
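HEK-293-derived GP2 cells expressing PTHR1 and a GloSensor cAMP reporter, 3,000/well, plated overnight, given luciferin plus IBMX (each 0.5 mM as added) for 1 h at 37 °C, then compound for 1 h at 37 °C. Luminescence was read after 15 min at room temperature.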
HEK293 tox: cytotoxic in the GLP-1 receptor inverse agonist counter-screen; HEK293 cAMP-luciferase reporter cells, luminescence, 24 h; Potency, µM (top dose mostly 38.3 µM), for inactives: at the highest dose activity change, negative = inhibition, actives largely listed as inhibitors; 410,000 compounds, 0.13% hits; AID 624418;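 further: loss of luciferase light is scored as toxicity; potency means the concentration at half of the fitted maximal effect; on the % scale 0 is the no-effect control and ±100 the full control effect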
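Seeding density was 200 cells/uL; after overnight-length (12 h) culture, 23 nL compounds went on for 24 h at 37 °C. Readout used a luciferase detection reagent, luminescence taken after 12 min at room temperature.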
IDH1 R132H inh: human IDH1 R132H inhibition; O75874; IDH1-R132H enzyme, NADPH consumption, diaphorase/resazurin fluorescence; Potency, µM (highest dose often 76.6 µM), for inactives: top-dose activity change, negative = inhibition, most hits filed as inhibitors; 390,000 compounds, 0.093% hits; AID 602179; further: potency means the concentration at half of the fitted maximal effect; on the % scale 0 is the no-effect control and ±100 the full control effect; nearly all actives have a fitted effect of over 65% in size
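IDH1-R132H (0.5 ug/mL dispensed) in pH 7.5 Tris buffer was preincubated 30 min with compound, then given a substrate mix of 0.016 mM NADPH and 2 mM alpha-KG for 80 min at room temperature; remaining NADPH was read by diaphorase/resazurin fluorescence.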
LDHA block: LDHA (human) enzyme inhibition; P00338; purified LDHA, NADH/diaphorase-resazurin fluorescence; active compounds read low; activity change, % (values are at about 110 or 230 µM); 480,000 compounds, 0.15% hits; AID 1347041; in the data active means activity change below about -30%; inconclusive means mostly about -25% to -30%;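 further: plate controls were DMSO wells for no effect and wells without enzyme for full effect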
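Human LDH5 (2 nM) was incubated with 0.06 mM NADH and 0.2 mM pyruvate for 5 min at room temperature in Tris pH 7.4. Remaining NADH was coupled through diaphorase/resazurin, and resorufin fluorescence was read at 0 and 20 min.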
GLP-1R agonist: agonists of human GLP-1 receptor; P43220; AID 624172; Potency, µM (doses to about 45.6 µM), for inactives: at the top dose activation, most hits filed as activators; 380,000 compounds, 0.007% hits; HEK293 GLP-1R CRE-luciferase, luminescence, 4-6 h; cells express a hypersensitive GLP-1R form; further: potency means the concentration at half of the fitted maximal effect; % of control where 0% means no effect
IDH1 autofl: interferes with resorufin fluorescence in IDH1 counter-screen; shares compounds with IDH1 R132H inh; Resorufin detection reagent fluorescence interference, cell-free; inhibition of signal, % at 51.2 µM; 750 tested, under 10 active; AID 623980;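 further: 0% = wells with normal resorufin and full inhibition = wells lacking resorufin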
WT IDH1 inh: selectivity of mutant IDH1 inhibitors: human wild-type IDH1 | Potency, µM (series often up to 115 µM), for the others: top-dose activity change, negative = inhibition, usual class: inhibitors | shares compounds with IDH1 R132H inh | WT IDH1 enzyme, NADPH diaphorase/resazurin fluorescence | 750 compounds, 9% hits;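 further: potency means the concentration at half of the fitted maximal effect; 0% = full WT IDH1 enzyme control and full inhibition = no enzyme wells; nearly all actives have a fitted effect of over 55% in size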
mIDH1 confirm: mutant IDH1 (human) inhibition, confirmed; IDH1 R132H enzyme, NADPH diaphorase/resazurin fluorescence; Potency, µM (series often up to 76.6 µM), inactives show at the highest dose activity change, negative = inhibition, actives largely listed as inhibitors; shares compounds with IDH1 R132H inh; 750 compounds, 83% hits; further: potency means the concentration at half of the fitted maximal effect; nearly all actives have a fitted effect of over 50% in size
An asterisk follows results filed as active; i = inactive; u = inconclusive; x = not tested or not shown; [ ] = another dose, or the depositor's remark. Unless noted, the call rests on the fitted dose curve; in most records, active means well fitted curve in the direction sought with a large enough effect; inconclusive means small, poorly fitted or top-dose-only effect, or another doubt; inactive means no such curve, though single readings can be large; an effect the other way counts as inactive or inconclusive.

SMILES	GLP1R inv ag	PTHR1 agonist	HEK293 tox	IDH1 R132H inh	LDHA block	GLP-1R agonist	IDH1 autofl	WT IDH1 inh	mIDH1 confirm
CCOC(=O)Cn1nc(-c2ccccc2)ccc1=O	0%	-18%[57.5 µM]	2%	2%	1	4%	x	x	x
CCCOc1ccc(NC(=O)COc2ccccc2)c2cccnc12	x	x	x	x	-2	x	x	x	x
Cc1cc(NC(=O)CCC(=O)N(c2ccccc2)C(C(=O)NC2CCCCC2)c2cccs2)no1 (stereo unspecified)	1%	-10%[57.5 µM]	-1%	u	-4	10%	0	-5%	16µM*
Fc1ccc(NC(=S)N/N=C/c2ccc(F)c(F)c2)cc1	u	-18%	6%	-1%	-6	7%	x	x	x
CC(C)CCSc1nc(N2CCOCC2)c2c(c1C#N)CC(C)(C)OC2	0%	i	3%	16µM*	9	14%	-10	11%	7.9µM*
CCOc1ccc(NC(=S)N2CCCN(Cc3cccc(Cl)c3)C2)cc1	u	i	7%	5%	-2	16%	x	x	x
O=C1CC(c2ccc(O)cc2)c2ncn(-c3ccccc3)c2N1 (stereo unspecified)	x	x	x	x	83	x	x	x	x
O=C(O)c1[nH]c2ccccc2c1C(c1cc(Br)ccc1O)c1c(C(=O)O)[nH]c2ccccc12	-36%	i	-25%	41µM*	-6	-3%	11	71µM*	25µM*
NC(=S)N/N=C1\CCCc2ccccc21	x	x	x	x	-2	x	x	x	x
CCc1ccc(OCCn2c(C3CC(=O)N(Cc4ccc(F)cc4)C3)nc3ccccc32)cc1 (stereo unspecified)	u	-26%	-25%	u	5	x	-4	-8%	u
O=C(CCl)c1ccc2c(c1)CCN2C(=O)C1CCCCC1	8%	-34%	-16%	u	1	1%	0	8%	40µM*
CCOc1cccc(N(C(=O)C2COc3ccccc3O2)C(C(=O)NC2CCCCC2)c2ccc(O)cc2)c1 (stereo unspecified)	u	-11%	-15%	u	0	6%	5	10%	5.6µM*
Cc1cc(OC(C)(C)c2n[nH]c(=S)n2CC(C)C)ccc1Cl	x	x	x	x	2	x	x	x	x
COc1ccc(C(=O)Nc2cccc(OC(=O)c3ccc(C)c(C)c3)c2)cc1	u	-4%[57.5 µM]	-30%	4%	4	-20%	x	x	x
COc1ccc2c(c1)c1ccc3c(c1n2C)C(=O)C=CC3=O	7%	-93%	-4%	35µM*	8	-4%	0	138%	22µM*
O=C(Cn1c(-c2cscn2)nc2ccccc21)Nc1cccc(N2CCCC2=O)c1	x	x	x	x	-2	x	x	x	x
CCOC(=O)c1ccc(N2C(=O)c3n[nH]c(-c4ccco4)c3C2c2ccc(OC)cc2OC)cc1 (stereo unspecified)	u	-19%	-30%	u	3	-3%	1	-1%	u
Cc1cc(Nc2ccc3c(c2)OCCO3)c2ccccc2n1	u	16%	u	6%	-7	0%	x	x	x
COC(=O)c1ccc(CNC(=O)COC(=O)Cc2ccc(Cl)cc2)cc1	x	x	x	x	-19	x	x	x	x
O=C(NC1CCCCC1)C(c1ccccc1)N(Cc1ccco1)C(=O)Cn1cnc2ccccc21 (stereo unspecified)	8%	6%[57.5 µM]	-3%	12µM*	1	-17%	-2	-8%	6.3µM*
CC(C)Cc1nc(C#N)c(NCc2ccc(F)cc2)o1	x	x	x	x	0	x	x	x	x
CC(=O)NN1C(=O)c2ccccc2NC12CCCCC2	x	x	x	x	3	x	x	x	x
Cc1ccc(Cn2c(SCC(=O)O)nc3c2c(=O)n(C)c(=O)n3C)cc1	x	x	x	x	3	x	x	x	x
O=C1c2[nH]nc(-c3ccc(Br)cc3)c2C(c2cccc(O)c2)N1c1ccc(Cl)cc1 (stereo unspecified)	u	-19%	u	40µM*	-12	-7%	-6	1%	20µM*
O=C(/C=C/c1ccc(Cl)cc1)c1ccc([N+](=O)[O-])o1	8%	-47%	-2%	11µM*	2	-1%	0	u	8.9µM*
SMILES	GLP1R inv ag	PTHR1 agonist	HEK293 tox	IDH1 R132H inh	LDHA block	GLP-1R agonist	IDH1 autofl	WT IDH1 inh	mIDH1 confirm
CCN(C(=O)CSc1nc2n[nH]c(C)c2c(=N)n1-c1ccc(Cl)c(C)c1)c1cccc(C)c1	13%	i	3%	46µM*	-3	13%	-1	-11%	22µM*
N#C/C(=C\c1ccccc1O)C(=O)Nc1cccc(C(F)(F)F)c1	x	x	x	x	12	x	x	x	x
CCOC(=O)c1ccc(N2C(=O)c3n[nH]c(C)c3C2c2ccc(CC)cc2)cc1 (stereo unspecified)	8%	-12%	-4%	u	-3	0%	0	1%	u
N#CC1=C(N)C(C#N)(C#N)C(c2ccncc2)C2CN(C(=O)OCc3ccccc3)CC=C12 (stereo unspecified)	60%	-26%[57.5 µM]	11%	46µM*	-7	-5%	-9	29%	45µM*
c1ccc(N(c2ccccc2)c2nc(N3CCCC3)nc(-n3ccnc3)n2)cc1	0%	-39%	-1%	9.3µM*	6	10%	-2	-1%	6.3µM*
CC(C)CCNC(=O)C(c1ccc(O)cc1)N(C(=O)C1COc2ccccc2O1)c1cccc(O)c1 (stereo unspecified)	u	i	-9%	u	1	-5%	6	14%	u
COc1ccc(N=C2S/C(=C\c3ccc(OC(C)C(=O)O)c(OC)c3)C(=O)N2CCc2c[nH]c3ccccc23)cc1 (stereo unspecified)	u	-30%	u	u	-1	2%	-2	u	28µM*
Cc1cccc(NC(=O)c2ccc(CSc3ccc(Cl)cc3)cc2)c1C	x	x	x	x	-2	x	x	x	x
O=C(CCN(Cc1cccs1)C1CC1)NC1CC1	x	x	x	x	4	x	x	x	x
O=C(CCn1cnc2onc(-c3ccc(F)cc3)c2c1=O)Nc1cccc(C(F)(F)F)c1	u	-43%	-18%	-17%	0	x	x	x	x
